Test results: PubChem BioAssay AID1621 (Southern Research Specialized Biocontainment Screening …, 2009)
The campaign covered roughly 290,000 compounds. About 60 (0.02%) were called active. Roughly 1% stayed inconclusive and do not appear here. How the calls were made is not given here. Not all results are given here. Potency and affinity values are given separately.

assay: inhibition of WNV-induced cytopathic effect – cell-based, CPE readout (AID 1621); settings: West Nile virus-infected cells, at 10 µM, stronger effect = higher value

CPE inhibition, inactive:
O=C(COc1ccc(S(=O)(=O)N2CCc3ccccc32)cc1Cl)NCc1ccccn1 -0.17%
CCOc1ccc(NC(=O)C(C)O)c(NS(=O)(=O)c2ccc(CCNC(C)=O)cc2)c1 (configuration not stated) -0.27%
O=C(CNS(=O)(=O)c1ccccc1)OCC(=O)c1ccc(Br)cc1 -0.68%
CCOC(=O)C1C(=O)CC(C)(O)C(C(=O)OCC)C1c1ccc(NC(C)=O)cc1 (configuration not stated) 0%
O=C1CSC(c2cn(-c3ccccc3)nc2-c2ccccc2)N1Cc1ccco1 (configuration not stated) -0.03%
O=C(NC1CCS(=O)(=O)C1)c1sc2ccccc2c1Cl (configuration not stated) 1.04%
CCCC1CCC(C(=O)Nn2cnc3ccccc3c2=O)CC1 (configuration not stated) 0.33%
Cc1[nH]c(=O)c(C#N)c(C)c1CCC(=O)NCc1ccc(Cl)cc1 0.96%
Cc1nc(Cl)sc1C(=O)NC(C)c1ccc(Cl)cc1 (configuration not stated) -0.9%
O=C1CN(C(=O)c2ccc(Cl)nc2)c2ccccc2N1 0.17%
CC(C)(C)c1ccc(NC(=O)CSc2nnc(-c3n[nH]c4ccccc34)o2)cc1 0.07%
Cc1cc(C)c2nc(N3CCCC(C(=O)NCCN4CCOCC4)C3)sc2c1 (configuration not stated) -0.73%
Cc1cc(C)c2nc(N3CCCC(C(=O)NCCCN4CCOCC4)C3)sc2c1 (configuration not stated) -0.13%
COC(=O)c1ccccc1NC(=S)N(Cc1ccc2c(c1)OCO2)Cc1cc2cc(C)ccc2[nH]c1=O 0.29%
Cc1[nH]c(C(=O)O)c(C)c1C(=O)OC(C)C 0.13%
CC(C(=O)NC(C)(C)C)N1C(=O)c2cccc3cccc(c23)C1=O (configuration not stated) -0.58%
CN(C)CCNC(=O)c1c(NC(=O)c2ccccc2)sc2c1CCCC2 2.53%
NCCNC(=O)c1c(NC(=O)c2ccccc2)sc2c1CCCC2 -0.62%
CCc1cccc(NC(=O)C2CCCN2S(=O)(=O)c2cccc3cccnc23)c1 (configuration not stated) -0.25%
Cc1cccc2c1-c1sc(C(=O)NCCCN3CCC(C)CC3)cc1CO2 1.03%
Cc1cccc2c1-c1sc(C(=O)NCCCN3CCc4ccccc4C3)cc1CO2 -0.65%
O=C(NC1CC1)c1cc2c(s1)-c1ccccc1OC2 1.08%
O=C(NCCCN1CCOCC1)c1cc2c(s1)-c1ccccc1OC2 0.21%
CCN1CCN(CCCNC(=O)c2cc3c(s2)-c2ccccc2OC3)CC1 35.2%
CCCN1CCN(CCCNC(=O)c2cc3c(s2)-c2c(C)cccc2OC3)CC1 -0.21%
O=C(NCc1cccs1)c1cc2c(s1)-c1ccccc1OC2 0.12%
Cc1cccc2c1-c1sc(C(=O)NCCCN3CCCC(C)C3)cc1CO2 (configuration not stated) -0.27%
CC1(C)SC2c3ccccc3C(=O)N2[C@@H]1C(=O)O (some centres not stated) 1.57%
COc1ccc(C2/C=C\CN(C(=O)OCc3ccccc3)CC(=O)N2Cc2ccc(F)cc2)cc1 (configuration not stated) -0.53%
O=c1c2ccccc2cnn1Cc1cccc(Br)c1 0%
COc1ccc(-c2noc(N3CCCC(C(=O)Nc4cc(F)ccc4F)C3)n2)cc1 (configuration not stated) -0.21%
CCSc1nnc(Nc2ccccc2)s1 0.4%
C/C(=N\NC(=O)c1nn(C)c(C)c1Br)c1ccc(NC(=O)c2ccc(C)s2)cc1 -0.9%
Cc1ccc(S(=O)(=O)NC(C)CCc2ccccc2)cc1 (configuration not stated) -1.02%
COc1cc2ccccc2cc1C(=O)NC(=S)Nc1nnn(C)n1 0.33%
Cc1sc(/C=C2\C(=O)ON=C2c2ccccc2)cc1Br 0.35%
CC(C)NC(=O)c1ccc(-c2ccc(Cl)c(C(F)(F)F)c2)o1 -0.86%
CCOC(=O)C1C(c2cccs2)NC(=O)N(C)C1(O)C(F)(F)F (configuration not stated) -0.41%
CCCCNC(=O)c1onc(CSc2cc(C)cc(C)c2)c1C(=O)NCCCC -0.6%
COCCNC(=O)c1onc(CSc2cc(C)cc(C)c2)c1C(=O)NCCOC 0.39%
O=C(CC(=O)Nc1ccccc1C(=O)O)NNC(=O)Cc1ccccc1 -0.29%
O=C(CCCl)N1CCN(c2nc(-c3ccccc3)cs2)CC1 1.96%
CN(C)C(=O)N1CCN(c2nc(-c3ccccc3)cs2)CC1 -0.36%
CCCNc1c(NC(=O)c2cccs2)c(=O)oc2ccccc12 -0.26%
Cc1ccc(NC(=O)C(C)N2C(=O)c3ccccc3C2=O)cc1C (configuration not stated) 0.2%
CCOC(=O)CN1C(=O)N[C@@H](c2cccc(C(F)(F)F)c2)[C@H](C(C)=O)[C@H]1C -0.43%
CCN(CC)CCC(c1ccc(N(C)C)cc1)c1c(OC)cc(OC)c2c(-c3ccccc3)cc(=O)oc12 (configuration not stated) -0.46%
CCN(CC)CCC(c1cc(OC)c(OC)c(OC)c1)c1c(OC)cc(OC)c2c(C)cc(=O)oc12 (configuration not stated) -0.13%
CONC(=O)Nc1ccccc1[N+](=O)[O-] 0.1%
CCCC(=O)Nc1c(C(=O)OCC)[nH]c2ccccc12 0%
CCOC(=O)c1[nH]c2ccccc2c1NC(=O)C(C)(C)C 0.96%
Cc1ccc(Sc2c(C)nn(C(=O)c3cccc(S(=O)(=O)N4CCOCC4)c3)c2C)cc1 0.04%
O=C(Nc1ccc(S(=O)(=O)Nc2nccs2)cc1)c1ccc(=O)[nH]c1 -0.06%
CCOc1ccc(NC(=O)c2c(NC(=O)CN3CCCC3)sc3c2CCC3)cc1 -0.99%
CN1CCN(CC(=O)Nc2sc3c(c2C(=O)Nc2ccccc2)CCCC3)CC1 1.23%
CCOC(=O)c1c(N)c2cc([N+](=O)[O-])ccc2n1C 0.7%
COCC(C)n1c(SCc2cc(C(=O)OC)c(C)o2)nc2ccccc2c1=O (configuration not stated) -0.56%
CC(=O)c1ccc(N2CCN(c3ccc(S(=O)(=O)NCCN(C)C)cc3[N+](=O)[O-])CC2)cc1 -0.21%
CC(=O)c1ccc(N2CCN(c3ccc(S(=O)(=O)NCCCN(C)C)cc3[N+](=O)[O-])CC2)cc1 -2.19%
COCCn1nnnc1C(c1cccs1)N1CCN2CCCC2C1 (configuration not stated) 0.23%
CCOC(=O)c1c(N)sc(C(=O)Nc2ccccc2)c1C -0.25%
CCOC(=O)c1c(NC(=O)CSc2cccc[n+]2[O-])sc(C(=O)Nc2ccccc2)c1C -0.77%
Cc1cnc(NC(=O)Cc2cccs2)s1 0.29%
COc1ccc(C2c3sc(=O)[nH]c3SC3C4CCC(C4)C23)cc1OC (configuration not stated) 0.48%
O=C(c1cc2ncccn2n1)N1CCc2c([nH]c3ccccc23)C1c1ccccc1F (configuration not stated) 2.67%
CCc1cc(C(=O)N2CCc3c([nH]c4ccccc34)C2c2ccc(OC)cc2F)no1 (configuration not stated) 19.3%
C=CCn1c(SCC(=O)NNC(=O)Nc2ccc(C)cc2)nnc1-c1ccccc1 0.45%
O=C1CN2C(=Nc3ccc(Br)cc3C2c2ccccc2)CCN1 (configuration not stated) -0.54%
c1ccc2c(c1)CN1CCCC1=N2 0.51%
CCN1CCc2nc3ccccc3c(C(=O)Nc3ccc(F)cc3)c2C1 -0.07%
Cc1ccc(OCC(O)Cn2c(N3CCCCC3)nc3c2c(=O)[nH]c(=O)n3C)cc1C (configuration not stated) -0.27%
CCOC(=O)NN1C(=O)c2ccccc2NC1c1ccccn1 (configuration not stated) 0.09%
O=C(Nc1ccccc1N1CCCC1)c1ccccc1Cl -1.13%
Cc1ccccc1/C=N/N1C(=O)CSC1=S 0.91%
Cc1ccc2cc(CN(CCN(C)C)C(=O)Nc3ccc(Cl)cc3)c(=O)[nH]c2c1 2.9%
Cc1ccc2[nH]c(=O)c(CN(CCCN(C)C)C(=O)Nc3cccc(Cl)c3)cc2c1 -1.48%
NC(=O)c1ccc(NC(=O)CSc2nnc(-c3cccnc3)n2Cc2ccco2)cc1 -0.08%
c1ccc(COC2CCCN(Cc3nc(Cc4ccccc4)no3)C2)cc1 (configuration not stated) -1.71%
CC(=O)Oc1ccc2occ(-c3ccccc3)c2c1 -0.4%
CCN(CC)S(=O)(=O)c1ccc(NC(=O)c2cc(-c3ccccc3)nc3ccccc23)cc1 -0.41%
CCN(CC)S(=O)(=O)c1ccc(C(=O)O)cc1 0.13%
CCOC(=O)C1(Cc2ccccc2C(F)(F)F)CCN(C2CCCC2)CC1 -0.59%
CCOC(=O)C1(Cc2ccccc2C(F)(F)F)CCN(C2CCN(C(C)=O)CC2)CC1 -1.08%
CC1CCC2C(=O)N(c3cccc(C(=O)Nc4ccccc4Cl)c3)C(=O)C2C1 (configuration not stated) 0.29%
Cc1ccc(S(=O)(=O)c2nc(-c3cccs3)oc2SCC(N)=O)cc1 2.11%
Cc1c(NC(=O)COC(=O)c2cc(-c3cccc4ccccc34)nc3ccccc23)c(=O)n(-c2ccccc2)n1C -0.96%
COc1ccc2cc(-c3cc(C(=O)OCC(=O)Nc4c(C)n(C)n(-c5ccccc5)c4=O)c4ccccc4n3)ccc2c1 -0.17%
COc1ccc(NS(=O)(=O)c2ccc(O)c(NC(=O)c3ccc(S(=O)(=O)N4CCCCCC4)cc3)c2)cc1 2.03%
COc1ccc(/C(N)=N/OC(=O)c2ccc(Br)o2)cc1 0%
CCn1c(SCC(=O)C(C)(C)C)nnc1-c1cccnc1 -0.07%
CNC(=O)C1CCN(S(=O)(=O)c2c(C)noc2/C=C/c2ccccc2F)CC1 -1%
CCN(CCN(C)C)C(=O)C1CCN(S(=O)(=O)c2c(C)noc2/C=C/c2ccccc2F)CC1 0.04%
